This is a sample that favours compounds with a hit; in the whole collection about 3.5% have one here.
MITF inh = inhibitors of human MITF | O75030 | AlphaScreen MITF homodimerization, bead proximity signal | inhibition, % at 2.6 µM | hit rate 0.91% among 650,000; in the data active = inhibition above about 50%;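 also: 0% = vehicle wells with protein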
Target sequence (O75030 whole entry, looked up): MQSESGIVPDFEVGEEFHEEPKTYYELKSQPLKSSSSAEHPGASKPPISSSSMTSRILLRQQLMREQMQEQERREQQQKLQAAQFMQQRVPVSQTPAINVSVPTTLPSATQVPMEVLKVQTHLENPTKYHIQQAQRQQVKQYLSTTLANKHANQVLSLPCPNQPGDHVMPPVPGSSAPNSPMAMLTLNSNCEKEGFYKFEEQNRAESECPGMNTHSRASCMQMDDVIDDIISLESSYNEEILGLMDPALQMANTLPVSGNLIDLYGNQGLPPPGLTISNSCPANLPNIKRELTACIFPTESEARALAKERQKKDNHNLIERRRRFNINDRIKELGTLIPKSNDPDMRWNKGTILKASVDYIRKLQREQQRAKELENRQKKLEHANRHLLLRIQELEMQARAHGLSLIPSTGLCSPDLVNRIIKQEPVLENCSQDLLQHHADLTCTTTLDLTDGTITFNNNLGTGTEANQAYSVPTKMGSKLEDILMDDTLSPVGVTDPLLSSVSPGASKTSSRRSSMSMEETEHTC
TEAD-YAP inh = TEAD-YAP interaction inhibition | inhibition, % at 9.12 µM | hit rate 1.4% among 640,000 | HEK-TIYL cells, TEAD-Gal4/YAP UAS-luciferase luminescence; in the data active = inhibition above about 32%;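 also: 0% = median of test compound wells and 100% = reference inhibitor wells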
GPR151 ag = activates the human receptor GPR151 | PathHunter beta-arrestin GPR151 cells, luminescence | activation, % at 11.2 µM | hit rate 1% among 650,000 | AID 1508602; in the data active = activation above about 4.9%;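 also: 0% = median of compound wells and 100% = cells with positive control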
FBW7 act = human FBW7 E3 ligase activation, primary screen; Q969H0; AlphaScreen FBW7–phospho-cyclin E peptide binding, activator screen; normalized activity (activation), % at 26.1 µM; hit rate 0.13% among 650,000; AID 1259310; in the data active = normalized activity above about 1.9%;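 also: purified mutant Fbw7 with reduced substrate affinity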
* = called active by the depositor; . = no result given.

SMILES	MITF inh	TEAD-YAP inh	GPR151 ag	FBW7 act
O=Cc1c(NC(=O)Cc2ccccc2)sc2c1CCCC2	-17.6	-12.3	-0.7	2.0*
COc1ccc(C2CC(=O)C3=C(C2)NC(C)=C(C(=O)OC(C)C)C3c2cccc(Cl)c2)cc1OC (stereo not drawn)	4.7	45.9*	0.4	0.6
Cc1cc(=O)[nH]c(N/N=C/c2ccc(O)cc2O)n1	75.7*	1.7	1.4	-1.2
CCC(=O)Oc1ccc(C(=O)Nc2ccc(N(C)C)cc2)cc1	-9.0	38.0*	-1.2	-0.2
Cc1nc2cc(NCc3nc4ccccc4n3C)ccc2n1C	9.4	80.9*	-10.6	0.7
COc1ccc(C2=NS(=O)(=O)N(C)C(C(=O)Nc3ccc(F)cc3F)=C2)cc1OC	-3.1	22.8	0.2	-0.1
COc1ccc(C2CC(=O)C3=C(C2)NC(C)=C(C(=O)OC(C)C)C3c2cccc([N+](=O)[O-])c2)cc1OC (stereo not drawn)	-10.1	38.5*	-0.7	0.0
CC(C)[C@@H](CO)Nc1ccc2ncc(-c3ccc4ccccc4c3)n2n1	-22.3	14.4	-0.8	-0.3
Cc1cc(N2CCCC2)c(C)cc1/C=C\[N+](=O)[O-]	-3.2	53.8*	1.2	-0.2
COc1cc(CN2CCN(C(=O)c3cccc(OC)c3OC)CC2)cc(OC)c1O	39.0	1.4	0.5	-0.1
O=C1CN(C(=O)c2ccc(S(=O)(=O)N3CCOCC3)cc2)C(c2ccccc2)c2cc(Cl)ccc2N1 (stereo not drawn)	6.3	0.6	-1.0	-0.2
Cc1ccc2c(c1C)NC(C(=O)O)C1CC=CC21 (stereo not drawn)	64.5*	-14.8	-0.7	-1.3
CCC(Sc1nc2cc(OC)c(OC)cc2c2nc(C)nn12)C(=O)NCc1ccco1 (stereo not drawn)	1.6	-3.8	-0.1	-0.1
O=C(Nc1ccc(-c2ccn[nH]2)cc1)c1cccnc1	-4.0	78.7*	-9.7	0.1
COc1ccc2c(c1)O[C@@H](c1ccc3c(c1)OCO3)C(OC(=O)Nc1ccc(OC(F)F)cc1)C2=O (stereo partly drawn)	3.7	.	0.0	0.1
CCC(Sc1nc2n[nH]c(C)c2c(=N)n1-c1cccc(Cl)c1)C(=O)N1CCCC1 (stereo not drawn)	27.0	48.9*	0.7	0.3
O=C1Nc2c(C(F)(F)F)cccc2C12SCCS2	8.2	33.8*	0.2	0.0
O=C(O)C1Nc2c(Cl)cc(Cl)cc2C2C=CCC12 (stereo not drawn)	59.4*	8.5	1.4	-0.1
CCN(CC)c1ccc2cc(-c3ccccn3)c(=O)oc2c1	-66.2	92.8*	-8.7	2.7*
COc1ccc(NC(=O)C(=O)N/N=C/c2ccc(O)c(OC)c2)cc1	-64.5	13.7	-0.4	24.7*
Nc1cc(Cl)ccc1C(=O)OCC(=O)Nc1ncc(Cl)cc1Cl	2.1	0.0	-1.1	0.1
CCOC(=O)c1c(NC(=O)c2cc3nc(-c4cccs4)cc(C(F)(F)F)n3n2)sc2c1CCC(C)C2 (stereo not drawn)	-3.0	-2.3	0.3	-0.1
O=C(O)C1=C(C(=O)Nc2ccc3c(c2)OCCO3)CCCC1	2.8	55.3*	-0.1	0.1
Oc1cccc(/C=N/NC(=S)Nc2cccnc2)c1O	112.3*	40.0*	-2.1	-0.9
COCCNc1cc(-c2ccncc2)nc(-c2ccccn2)n1	6.3	7.7	-1.9	-0.6
SMILES	MITF inh	TEAD-YAP inh	GPR151 ag	FBW7 act
CC(C)NC(=O)c1ccccc1NS(=O)(=O)Cc1ccccc1	13.8	15.0	0.4	0.8
CC(C(=O)Nc1cccc(Br)c1)N(c1ccccc1)S(C)(=O)=O (stereo not drawn)	14.5	-3.2	-1.9	0.3
COc1ccc(OC)c(-c2cc(=O)[nH][nH]2)c1	3.9	3.0	1.3	-0.2
COC(=O)c1ccccc1C1=C([N+](=O)[O-])C(c2cccc(Br)c2)C(C#N)=C(N)O1 (stereo not drawn)	-2.6	5.1	-0.6	-0.1
COc1cc(/C=N/NC(=O)c2ccccc2NC(=O)c2ccc([N+](=O)[O-])cc2)ccc1O	-9.9	71.6*	-1.7	-0.1
Fc1ccc(-c2cnc3ccc(NCc4ccccn4)nn23)cc1	-6.2	51.5*	-0.4	-0.7
COc1ccc2c(c1)CCc1c(C(=O)Nc3cccc(C(C)=O)c3)noc1-2	-2.2	-14.6	-0.4	-0.1
Cc1cc(C=O)c(C)n1-c1ccc(C(=O)O)c(Cl)c1	69.5*	9.6	0.1	-0.1
CCOC(=O)c1c(NC(=O)c2ccc(S(=O)(=O)N3CC(C)CC(C)C3)cc2)sc2c1CCCC2 (stereo not drawn)	-4.5	-6.6	-0.6	0.1
CCOc1cccc2c1OC1(C)CC2NC(=O)N1c1cccc(F)c1 (stereo not drawn)	-5.0	10.9	2.6	4.4*
O=[N+]([O-])c1ccc2ncnc(N3CCN(Cc4ccccc4)CC3)c2c1	15.9	9.4	-1.5	0.6
O=c1[nH]c(N2CCCCC2)nc2c1CCN(Cc1ccc(O)c(O)c1)C2	82.2*	-9.7	-0.9	-0.4
CC(=O)c1ccc(N2CCN(CC(=O)NCc3cccs3)CC2)cc1	10.1	11.1	0.0	0.1
CC(C)NC(=O)c1ccccc1NC(=O)c1ccc(NS(=O)(=O)c2ccccc2)cc1	-9.8	-12.2	0.3	0.1
C=CCN1C(=O)S/C(=C/c2cc(Cl)c(O)c(Br)c2)C1=O	-4.4	3.9	2.0	0.0
COc1ccc2[nH]c(=O)c(CN(Cc3ccccc3Cl)C(C)=O)cc2c1	1.0	0.8	-0.1	-0.1
O=C(Nc1nccs1)c1cn(-c2ccccc2)nc1-c1ccc(Br)cc1	4.7	16.8	-0.8	0.0
COc1ccc(C=Nc2ccccc2C(N)=O)c2ccccc12	23.8	60.0*	-0.4	-0.1
CC1(C)Cc2c(sc(NC(=O)c3ccccc3)c2C(=O)O)CO1	4.2	46.5*	-4.5	-0.1
O=C(OCc1ccc(Cl)cc1Cl)C(O)c1ccccc1 (stereo not drawn)	-10.2	1.5	-0.3	0.1
COc1ccccc1-n1cnc(N)c1C(=O)c1ccccc1	-2.4	53.3*	1.4	0.5
CCOC(=O)CNC(=O)CSc1nc2sc3c(c2c(=O)[nH]1)CCC(C)C3 (stereo not drawn)	-1.1	89.1*	-2.2	0.5
COc1cc2ccccc2cc1C(=O)N/N=C/c1cccs1	-9.4	49.8*	-0.3	0.1
O=C(Nc1ccc([N+](=O)[O-])cc1[N+](=O)[O-])c1ccccc1	18.6	-1.7	0.4	-0.1
O=C(COC(=O)c1cc(=O)[nH]c(=O)[nH]1)Nc1ccccc1C(=O)c1ccccc1	10.8	5.2	-1.1	0.0
SMILES	MITF inh	TEAD-YAP inh	GPR151 ag	FBW7 act
Cc1nc(NC(=O)/C=C/c2ccccc2)sc1C(=O)NCc1ccccc1	1.9	-4.6	0.9	0.2
COc1ccccc1CNS(=O)(=O)c1ccc2[nH]c(=O)ccc2c1	-6.3	4.3	0.5	-0.1
O=c1[nH][n+](-c2cccc(C(F)(F)F)c2)no1	-1.2	6.7	0.8	-0.1
c1ccc2[nH]c(CNc3nc(Nc4ccncc4)nc4c3ncn4-c3ccsc3)nc2c1	4.6	84.7*	-2.8	-0.3
Nc1ncn(C(=O)c2cccc([N+](=O)[O-])c2)n1	5.6	-1.0	1.7	0.1
CCC(=O)Nc1cccc(NC(=O)Cn2c(-c3ccc(Cl)cc3)noc2=O)c1	-4.9	-2.4	0.2	0.0
COc1ccc(-c2cc3nc(C)c(CCC(=O)Nc4ccc(C)cn4)c(C)n3n2)c(OC)c1	18.2	25.6	-0.4	0.2
